Data reported in PubChem BioAssay AID463173 (ICCB-Longwood Screening Facility, Harvard Medical School, 2010).
About 4,300 (8.3%) of roughly 52,000 compounds were called active. The full list was thinned out, with actives kept by preference. Unmarked numbers belong to inactive results. No stated cut-off is given here; in the data, active means survival mostly below about 52% (no sharp cut-off); inactive means mostly above about 56%.

Tested on: DeltatarO mutant
Test: growth inhibition of S. aureus wild type versus tarO mutant, primary screen, teichoic acid synthesis inhibitors, RN4220, OD600 (AID 463173)
Conditions: OD600, 18 h, hits give low values, screened at 18.75 µg/mL (by protocol)

| Structure (SMILES) | survival |
| --- | --- |
| Cc1ccc(S(=O)(=O)c2nc(-c3ccco3)oc2SC(C)C)cc1 | 47% |
| Cc1ccc(C(=O)CSc2nc(-c3ccccc3)nc3c2CCCC3)cc1C | 15% (active) |
| Cc1ccc(CNCc2cccn2-c2nnc(N3CCCC3)s2)cc1 | 86% |
| CCOc1ccc(/C=C/C(=O)Nc2sc3c(c2C(=O)OC)C(C(=O)OC)CC3)cc1 (stereo unspecified) | 56% |
| CCCC(C(=O)NC1CCCC1)N(C(=O)Cn1nnc(-c2ccc(C)o2)n1)c1ccccc1 (stereo unspecified) | 89% |
| O=C(CSc1nnc(NC(=O)NC2CCCCC2)s1)Nc1ccccc1F | 79% |
| O=S(=O)(c1ccc2[nH]c3c(c2c1)CCCCC3)N1CCN(c2ccccc2)CC1 | 91% |
| Cc1ccc(N)cc1N(C)C | 78% |
| COc1ccc(OC)c(C2c3c(oc4ccc(C)cc4c3=O)C(=O)N2CCCN(C)C)c1 (stereo unspecified) | 73% |
| CC1CCN(S(=O)(=O)c2ccc3c(ccc(=O)n3CC(=O)NCc3ccccc3)c2)CC1 | 49% |
| COc1ccc(-c2cn3c(c2C)-c2ccc(C)n2CC3)cc1 | 91% |
| COc1ccccc1N(CC(=O)NCCSCc1ccccc1)S(C)(=O)=O | 70% |
| CCc1ccccc1NC(=O)Cn1c(=O)n(C(C)C)c(=O)c2oc3ccccc3c21 | 66% |
| Cc1c(C(=O)N2CCOCC2)oc2c1-c1nn(CC(=O)NCc3ccccc3)cc1CC2 | 79% |
| Cc1cc(C)cc(-n2ccnc(NCCc3ccccc3)c2=O)c1 | 101% |
| Cc1ccc(-n2nc(C)c(C(=O)NCCCN3CCN(c4ccc(F)cc4)CC3)c2-n2cccc2)cc1 | 92% |
| O=C(c1cc(-c2ccccc2O)on1)N1CCCCC1 | 40% (active) |
| O=c1[nH]c2cc3c(cc2cc1CN(CCO)C(=S)Nc1cccc(Cl)c1)OCO3 | 69% |
| COc1cccc(NC(=O)C(=O)NCCc2csc(-c3ccc(C(F)(F)F)cc3)n2)c1 | 94% |
| O=C(Nc1ccc2nn(-c3ccccc3)nc2c1)c1ccccc1 | 97% |
| CCn1c(CNC(=O)C23CC4CC(CC(C4)C2)C3)nnc1SCC(=O)Nc1ccc(F)cc1 | 71% |
| Cc1ccc(CNC(=O)C2CCN(S(=O)(=O)c3cn(C)cn3)CC2)cc1 | 115% |
| COc1ccc(-c2cc(C(=O)Oc3cccc(C)c3)c3ccccc3n2)cc1 | -2% (active) |
| Cc1cccc(C(=O)NCC(c2ccc3c(c2)OCO3)N2CCOCC2)c1 (stereo unspecified) | 73% |

| Structure (SMILES) | survival |
| --- | --- |
| COc1ccc2c(c1)c1c(c(=O)n(-c3ccc(F)c(Cl)c3)c(=O)n1CC(N)=O)n2C | 96% |
| Cc1ccccc1OCC(=O)NCC(c1ccc(Cl)cc1)N1CCCCC1 (stereo unspecified) | 66% |
| N#CCNC(=O)c1cccc(I)c1 | 89% |
| O=C(/C=C/c1ccccc1)Nc1cc(-c2nc3ccccc3o2)ccc1Cl | 59% |
| COc1ccccc1-c1cc(C(=O)Nc2sc3c(c2C#N)CCCC3)no1 | 130% |
| COc1ccc(CC(CC(=O)O)C(=O)NCc2ccccc2)cc1 (stereo unspecified) | 81% |
| COc1ccc(-c2cn3cccnc3n2)cc1NC(=O)Cc1ccccc1 | 82% |
| OCCN(CCO)c1ncnc2c1cnn2-c1ccc(F)cc1 | 6% (active) |
| CCOc1cccc(C(=O)Nc2ccc3oc(-c4ccc(C(C)(C)C)cc4)nc3c2)c1 | 46% (active) |
| CCCOc1ccc(C2c3c(-c4ccccc4O)n[nH]c3C(=O)N2CCc2ccccc2)cc1OCC (stereo unspecified) | 53% |
| COc1ccc(Cn2c(CCC(=O)Nc3cccc(OC)c3)nc3cccnc32)cc1 | 68% |
| O=C(Nc1ccc2nc(SCC(=O)N3CCCC3)sc2c1)c1cccc(Cl)c1 | 52% |
| CC(C)NC(=O)CSc1nnc(Cc2ccccc2)n1Cc1ccco1 | 40% (active) |
| COc1ccc(-c2nc3ccccc3o2)cc1NC(=O)c1ccc(-c2ccc(C)c(Cl)c2)o1 | 41% (active) |
| CCOc1ccc(-n2nc(CO)c(C(=O)NCCCc3ccccc3)n2)cc1 | 89% |
| N=c1n(CCN2CCCCC2)c2ccccc2n1CC(O)COc1ccccc1 (stereo unspecified) | 163% |
| Cc1ccc(NC(=O)c2nc(S(C)(=O)=O)ncc2N(Cc2ccco2)Cc2cccs2)c(C)c1 | 38% (active) |
| O=C(c1ccc2c(c1)N(Cc1ccc(Cl)cc1)C(=O)c1ccccc1S2(=O)=O)N1CCc2ccccc21 | 120% |
| Cn1nc(C(=O)N2CCN(c3ccccc3)CC2)c2c1-c1ccccc1SC2 | 80% |
| Cc1cc(C)c2c(=O)[nH]c(SCC(=O)NCCc3ccccc3)nc2n1 | 61% |
| COc1ccc(C)cc1NC(=O)C(Cc1ccccc1)NS(=O)(=O)c1cccs1 (stereo unspecified) | 84% |
| Cc1ccc2c(CC(=O)Nc3c(C(=O)Nc4cccc(Cl)c4)oc4ccccc34)coc2c1C | 62% |
| Nc1nc(N)c(S(=O)(=O)c2ccccc2)c(Nc2ccc(F)cc2)n1 | 72% |
| COc1cccc(C(=O)Nc2nc3nc(C)c(Cc4ccccc4)c(=O)n3[nH]2)c1 | 104% |

| Structure (SMILES) | survival |
| --- | --- |
| COc1ccc(Cl)cc1NC(=O)c1ccc2nc(Cc3ccccc3)oc2c1 | 101% |
| CCc1nnc(NC(=O)c2nc(S(=O)(=O)Cc3cccc(C)c3)ncc2Cl)s1 | 31% (active) |
| CC(=O)c1ccc(N2CCN(C(=O)CCn3cnc4onc(-c5ccc(F)cc5)c4c3=O)CC2)cc1 | -5% (active) |
| Cc1nn2c(C)c(C(=O)N3CCN(c4ccccc4F)CC3)cnc2c1-c1ccc(F)cc1 | 88% |
| Cc1nn(-c2ccc(N3CCCCC3)nn2)c(C)c1CCC(=O)NCc1ccccc1 | 67% |
| COc1cccc(-c2nc3c(C#N)c[nH]n3c2NC2CCCC2)c1OC | 64% (active) |
| Cn1c(SCc2ccccc2F)nc2c([nH]c3ccccc32)c1=O | 97% |
| Cc1ccc(NC(=O)CN(C)S(=O)(=O)c2cnc[nH]2)cc1 | 102% |
| CC(C)(C)Sc1ccc(SC#N)s1 | 1% (active) |
| COc1ccc(CNC(=O)c2nc(S(=O)(=O)Cc3ccccc3)ncc2Cl)cc1 | 18% (active) |
| Cc1cccc(OC(C)C(=O)Nc2nonc2-c2ccc(Br)cc2)c1C (stereo unspecified) | 70% |
| Cc1ccc(C)c(-c2ccc(=O)n(Cc3ccc(F)cc3Cl)n2)c1 | 32% (active) |
| Cc1cccc(N2C(=O)CS/C2=N/NC(=O)c2cccc(Cl)c2)c1 | 97% |
| CCC1CN(C(=O)Nc2cc(Cl)c(OC)cc2OC)c2ccccc2O1 (stereo unspecified) | 61% |
| CCC(=O)N1c2ccccc2CC1C(=O)NCCN1CCN(c2cc(Cl)ccc2C)CC1 (stereo unspecified) | 52% (active) |
| Cc1cccnc1Nc1nc(-c2cccnc2)cs1 | 48% |
| CCS(=O)(=O)N1CC(=O)N(c2cc(C)cc(C)c2)C(C)(C(=O)NC2CCCCC2)C1 (stereo unspecified) | 92% |
| O=C(Nc1ccc(C(=O)OCc2cc(=O)n3nc(C4CC4)sc3n2)cc1)c1cccc(F)c1 | 67% |
| CCCOc1ccc(C2c3c(-c4ccccc4O)n[nH]c3C(=O)N2CCCOCC)cc1OCC (stereo unspecified) | 81% |
| CNC(=O)C(=O)NCC(c1ccc2c(c1)OCO2)N1CCOCC1 (stereo unspecified) | 89% |
| COc1cc(OC)c(C2C(C(=O)Nc3ccccc3)=C(C)Nc3ncnn32)cc1OC (stereo unspecified) | 72% |
| COc1ccc(N2CCN(C(c3ccccc3)c3nnc(-c4ccccc4Cl)o3)CC2)cc1 (stereo unspecified) | 49% |
| Cc1nn2c(=O)cc(COC(=O)COc3ccccc3C)nc2s1 | 101% |
| Cc1ccc(N2CCN(S(=O)(=O)c3nnc(NC(=O)c4ccccc4)s3)CC2)cc1 | 57% |

| Structure (SMILES) | survival |
| --- | --- |
| Cc1nc(N2CCOCC2)c2c(C(=O)N3CCN(c4ccccc4)CC3)c(C)oc2n1 | 37% (active) |
| CCC1CN(C(=O)Nc2cccc3c2CCCC3)c2ccccc2O1 (stereo unspecified) | 56% |
| CC(C)(C)c1ccc(C(=O)NCC(c2cccs2)S(=O)(=O)c2ccc(F)cc2)cc1 (stereo unspecified) | 90% |
| COc1ccc(CNC(=O)c2cc3c(=O)[nH]c4ccc(C)cc4c3s2)c(OC)c1 | 44% (active) |
| O=C(NC1CCCCC1)c1cc2c(Cl)nc3ccccc3c2s1 | 80% |
| O=c1c(NCc2ccccc2Cl)nccn1-c1ccccc1 | 17% (active) |
| CCOC(=O)c1ccccc1NC(=O)CSc1ncc(CO)n1Cc1ccc(C)cc1 | 77% |
| N#CCN(CC#N)C(=O)Cc1cccs1 | 102% |
| CCCCNc1sc(S(=O)(=O)CCC)nc1S(=O)(=O)c1ccc(C)cc1 | 86% |
| N#Cc1ccccc1NC(=O)CNCC1CCCO1 (stereo unspecified) | 76% |
| Cc1cc(O)c(C(c2ccccc2)N2CCN(c3ccc(F)cc3)CC2)c(=O)n1Cc1ccco1 (stereo unspecified) | 67% |
| Cc1ccc(CNS(=O)(=O)c2ccc(F)c(C(=O)Nc3ccc(C)c(F)c3)c2)cc1 | 46% (active) |
| COc1cccc(-n2c(SCC(N)=O)nc3c(oc4ccccc43)c2=O)c1 | 67% |
| Cc1c(NC(=O)c2cc(-c3ccc(Cl)c(Cl)c3)on2)c(=O)n(-c2ccccc2)n1C | 38% (active) |
| Cc1ccc(CNC(=O)CCCn2c(=O)c3ccccc3n(CC(=O)Nc3ccc(C)c(C)c3)c2=O)cc1 | 78% |
| COc1cc(OC)c(NC(=O)Nc2ccccc2OCc2cc(=O)n3cc(C)ccc3n2)cc1Cl | 103% |
| Cc1ccc(-c2cc(C(=O)NCc3cnn(C)c3C)c3cc(Br)ccc3n2)cc1 | 36% (active) |
| Cc1ccccc1Nc1c(-c2ccccc2)nc2cccc(C)n12 | 98% |
| Cn1c(=O)oc2cc(S(=O)(=O)N3CCCC(C(=O)N4CCN(c5ccc(F)cc5)CC4)C3)ccc21 (stereo unspecified) | 92% |
| CCOc1ccccc1-c1noc(CCCC(=O)Nc2cccc(C(F)(F)F)c2)n1 | 61% |
| CCN(C1CCCCC1)S(=O)(=O)c1cccc(S(=O)(=O)N2CCCC2)c1 | 70% |
| CCOC(=O)c1cc(-c2ccc(C)cc2)n(CCC(=O)Nc2ccc(C(C)C)cc2)c1C | 61% |
| COc1ccc(N2CCN(c3ncnc4c3cnn4-c3ccc(C)c(Cl)c3)CC2)cc1 | 96% |
| Cc1ccc(C2CCN(C(=O)Nc3ccc(Cl)c(Cl)c3)C2)cc1 (stereo unspecified) | 20% (active) |
